Source: PubChem BioAssay (NCATS)
Unmarked numbers belong to inactive results. Results filed as inconclusive are left out. A call without a number means that no potency is given here. For some assays here: Potency and affinity values are given separately. Active and inactive are the calls of the source. Unless noted, how the calls were made is not given here.

Assays:
[1] = Ebola virus entry assay, green fluorescence channel
[2] = Ebola virus entry assay, blue channel fluorescence
[3] = Ebola virus entry assay, ratio channel
[4] = Ebola virus entry assay, green channel fluorescence
[5] = Ebola virus entry assay, reporter ratio channel; Channel type: primary
[6] = Ebola virus entry assay, blue channel (ratio component)
[7] = qHTS assay for measurement of the activity of small molecule inhibitors on Zika virus induced Caspase-3 activity in human iPSC derived neural progenitor cells (hNPCs) (AID 1224857; active means well fitted inhibition curve with a large enough effect; further: nearly all actives have a fitted effect of over 65% in size; further: potency means the concentration at half of the fitted maximal effect); conditions: hNPCs ZIKV-induced caspase-3/7, Caspase-Glo luminescence, 6 h; series mostly up to 45.7 µM
Procedure, shortened: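 Pretreat hNPCs with compound 1 h; infect ZIKV 2 FFU/cell; 6 h 37 C, 5% CO2; Caspase-Glo 3/7, 30 min RT; luminescence; normalize to no-virus and virus-only wells.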

[8] = qHTS assay for measurement of the activity of small molecule inhibitors on Zika virus induced Caspase-3 activity in human astrocytoma cells (AID 1224859; active means well fitted inhibition curve with a large enough effect); conditions: SNB-19 ZIKV-induced caspase-3/7, luminescence, 6 h; series mostly up to 45.7 µM
Procedure, shortened: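 Human SNB-19 astrocytoma cells in RPMI 1640 with 10% FBS receive compound one hour ahead of Zika virus at 2 FFU/cell. After 6 h infection, caspase-3/7 activity is detected by Caspase-Glo luminescence.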

| Compound | efficacy [1] [%] | outcome [2] | outcome [3] | outcome [4] | outcome [5] | outcome [6] | Potency [7] | outcome [8] | AC50 [3] | AC50 [5] | AC50 [2] |
| --- | --- | --- | --- | --- | --- | --- | --- | --- | --- | --- | --- |
| CC1(C)OC(=O)Nc2ccc(Br)cc21 | -21.5 | inactive | inactive | inactive | inactive | inactive |  |  |  |  |  |
| Cc1cccc(C)c1NC(=O)C(C)N (stereo unspecified) | -28.5 | inactive | inactive | inactive | inactive | inactive |  |  |  |  |  |
| O=[N+]([O-])c1nccn1CO[C@@H](CO)[C@H](O)CO | -11.8 | inactive | inactive | inactive | inactive | inactive |  |  |  |  |  |
| Cc1cc(O)c(C)c(C)c1O | -20.2 | inactive | inactive | inactive | inactive | inactive |  |  |  |  |  |
| CCOC(=O)NNc1nncc2ccccc12 | -15.2 | inactive | inactive | inactive | inactive | inactive |  |  |  |  |  |
| CCCc1cc(C(N)=S)ccn1 | -10.8 | inactive | inactive | inactive | inactive | inactive |  |  |  |  |  |
| Cn1c(=O)c2c(ncn2C)n(C)c1=O | -24.5 | inactive | inactive | inactive | inactive | inactive |  |  |  |  |  |
| NCC(=O)O | 13.7 | inactive | inactive | inactive | inactive | inactive |  |  |  |  |  |
| CCCCC(CC)COC(=O)C(C#N)=C(c1ccccc1)c1ccccc1 (stereo unspecified) | 53.9 | inactive | inactive | inactive | inactive | inactive |  |  |  |  |  |
| C[N+](C)(C)CCOC(=O)CCC(=O)OCC[N+](C)(C)C | 18.3 | inactive | inactive | inactive | inactive | inactive |  |  |  |  |  |
| CNC(C)Cc1ccc2c(c1)OCO2 (stereo unspecified) | -15.1 | inactive | inactive | inactive | inactive | inactive | inactive | inactive |  |  |  |
| CCCCCCCCCCCCOS(=O)(=O)O | -26.4 | inactive | inactive | inactive | inactive | inactive |  |  |  |  |  |
| O=C(O)/C=C/c1ccc(Cn2ccnc2)cc1 | -14.9 | inactive | inactive | inactive | inactive | inactive |  |  |  |  |  |
| O=c1[nH]c(=O)c2ccccc2o1 | 15 | inactive | inactive | inactive | inactive | inactive |  |  |  |  |  |
| NS(=O)(=O)c1cc2c(cc1Cl)NC(CSCc1ccccc1)=NS2(=O)=O | 11.6 | inactive | inactive | inactive | inactive | inactive |  |  |  |  |  |
| CCC1(c2ccccc2)CCC(=O)NC1=O (stereo unspecified) | 11 | inactive | inactive | inactive | inactive | inactive | inactive | inactive |  |  |  |
| CN(C)CCc1c[nH]c2ccc(O)cc12 | -13.8 | inactive | inactive | inactive | inactive | inactive | inactive | inactive |  |  |  |
| c1cc2c(c(N3CCNCC3)c1)OCCO2 | 11.5 | inactive | inactive | inactive | inactive | inactive | inactive | inactive |  |  |  |
| Nc1ccn([C@H]2CC[C@@H](CO)O2)c(=O)n1 | -13.2 | inactive | inactive | inactive | inactive | inactive |  |  |  |  |  |
| Cc1nnc(C(=O)NC(C)(C)c2nc(C(=O)NCc3ccc(F)cc3)c(O)c(=O)n2C)o1 | -16.5 | inactive | inactive | inactive | inactive | inactive |  |  |  |  |  |
| O=C1CC2(CCCC2)CC(=O)N1CCNCC1COc2ccccc2O1 (stereo unspecified) | 16.2 | inactive | inactive | inactive | inactive | inactive |  |  |  |  |  |
| CSc1ccc(C(=O)c2[nH]c(=O)[nH]c2C)cc1 | 19.8 | inactive | inactive | inactive | inactive | inactive |  |  |  |  |  |
| N[C@@H](CSSC[C@H](N)C(=O)O)C(=O)O | -14.5 | inactive | inactive | inactive | inactive | inactive |  |  |  |  |  |
| Nc1ccccc1C(=O)OCC(O)CO (stereo unspecified) | -15.8 | inactive | inactive | inactive | inactive | inactive | inactive | inactive |  |  |  |
| C/C=C/C(=O)N(CC)c1ccccc1C | 23.4 | inactive | inactive | inactive | inactive | inactive |  |  |  |  |  |
| CC(C(=O)O)c1ccc(CC2CCCC2=O)cc1 (stereo unspecified) | 31.1 | inactive | inactive | inactive | inactive | inactive |  |  |  |  |  |
| CNC(=O)c1c(I)c(NC(=O)CCCCC(=O)Nc2c(I)c(C(=O)O)c(I)c(C(=O)NC)c2I)c(I)c(C(=O)O)c1I | -24 | inactive | inactive | inactive | inactive | inactive |  |  |  |  |  |

| Compound | efficacy [1] [%] | outcome [2] | outcome [3] | outcome [4] | outcome [5] | outcome [6] | Potency [7] | outcome [8] | AC50 [3] | AC50 [5] | AC50 [2] |
| --- | --- | --- | --- | --- | --- | --- | --- | --- | --- | --- | --- |
| O=C1CC2(CCCC2)CC(=O)N1CCCCN1CCN(c2ncccn2)CC1 | 11.1 | inactive |  | inactive |  | inactive |  |  | 22.4 µM (active) | 22.4 µM (active) |  |
| CCCOC(=O)Cc1ccc(OCC(=O)N(CC)CC)c(OC)c1 | -14.5 | inactive | inactive | inactive | inactive | inactive | inactive | inactive |  |  |  |
| CC1=C2[C@H]3OC(=O)[C@@H](C)[C@@H]3CC[C@@]2(C)C=CC1=O | 18.3 | inactive | inactive | inactive | inactive | inactive | inactive | inactive |  |  |  |
| O=Cc1ccc(O)c(O)c1O | 43 | inactive | inactive | inactive | inactive | inactive |  |  |  |  |  |
| O=C(O)Cc1ccc2c(c1)C(=O)c1ccccc1CO2 | 17 | inactive | inactive | inactive | inactive | inactive |  |  |  |  |  |
| N#Cc1cc(NC(=O)C(=O)O)c(Cl)c(NC(=O)C(=O)O)c1 | 18.8 | inactive | inactive | inactive | inactive | inactive |  |  |  |  |  |
| CNC(C)Cc1ccccc1OC (stereo unspecified) | -13.2 | inactive | inactive | inactive | inactive | inactive | inactive | inactive |  |  |  |
| CCOc1cc(N)c(Cl)cc1C(=O)NCC1CN(Cc2ccc(F)cc2)CCO1 (stereo unspecified) | 26.3 | inactive | inactive | inactive |  | inactive |  |  |  | 39.8 µM (active) |  |
| OC(O)C(Cl)(Cl)Cl | 18.1 | inactive | inactive | inactive | inactive | inactive | inactive | inactive |  |  |  |
| O=c1[nH]c(=O)n([C@H]2C[C@H](O)[C@@H](CO)O2)cc1C(F)(F)F | 18.2 | inactive | inactive | inactive | inactive | inactive |  |  |  |  |  |
| CCN(CC)CC1CCCCN1CC(=O)N1c2ccccc2C(=O)Nc2cccnc21 (stereo unspecified) | 31.3 | inactive | inactive | inactive | inactive | inactive |  |  |  |  |  |
| COc1cc(N)c(Cl)cc1C(=O)NC1CN2CCC1CC2 (stereo unspecified) | -20.5 | inactive | inactive | inactive | inactive | inactive | inactive |  |  |  |  |
| O=C(NOCC1CC1)c1ccc(F)c(F)c1Nc1ccc(I)cc1Cl | 18.5 |  |  | inactive |  | inactive |  |  | 15.8 µM (active) | 15.8 µM (active) | 7.94 µM (active) |
| CC(=O)Oc1c(C)c(C)c2c(c1C)CC[C@@](C)(CCC[C@H](C)CCC[C@H](C)CCCC(C)C)O2 | -9.77 | inactive | inactive | inactive | inactive | inactive |  |  |  |  |  |
| Cc1sccc1Br | -12.3 | inactive | inactive | inactive | inactive | inactive |  |  |  |  |  |
| CCc1nnc(NS(=O)(=O)c2ccc(N)cc2)s1 | -8.59 | inactive | inactive | inactive | inactive | inactive |  |  |  |  |  |
| Cc1cccc(Cc2cnc[nH]2)c1C | -25 | inactive | inactive | inactive | inactive | inactive | inactive | inactive |  |  |  |
| Cc1ncc2n1-c1ccc(Cl)cc1C(c1ccccc1F)=NC2 | -12 | inactive | inactive | inactive | inactive | inactive |  | inactive |  |  |  |
| CCN(Cc1ccc(Cl)nc1)/C(=C/[N+](=O)[O-])NC | -11.7 | inactive | inactive | inactive | inactive | inactive | inactive | inactive |  |  |  |
| C[C@]12CC[C@H]3[C@@H](CCC4=CC(=O)CC[C@@]43C)[C@@H]1CC[C@@H]2C(=O)O | -23.5 | inactive | inactive | inactive | inactive | inactive | inactive | inactive |  |  |  |
| CC(C)[N+](C)(CCC(C(N)=O)(c1ccccc1)c1ccccc1)C(C)C | 13.5 | inactive | inactive | inactive | inactive | inactive | 31.6 µM (active) | inactive |  |  |  |
| C1CN2CCC1CC2 | -16 | inactive | inactive | inactive | inactive | inactive | inactive | inactive |  |  |  |
| CCOC(=O)NC(C)(C)Cc1ccc(Cl)cc1 | -26.2 | inactive | inactive | inactive | inactive | inactive | inactive | inactive |  |  |  |
| O=C(O)CCCCCCNC1c2ccccc2CCc2ccccc21 | 26.2 | inactive | inactive | inactive | inactive | inactive | inactive | inactive |  |  |  |
| CCCCC1C(=O)NC(=O)N(C2CCCCC2)C1=O (stereo unspecified) | 18.4 | inactive | inactive | inactive | inactive | inactive | inactive | inactive |  |  |  |
| C[C@]12CC[C@H](O)CC1=CC[C@@H]1[C@@H]2CC[C@]2(C)C(=O)CC[C@@H]12 | 42.1 | inactive | inactive | inactive | inactive | inactive | inactive | inactive |  |  |  |
